Results from PubChem BioAssay AID1159580 (chemical genetic matrix, 2015).
“And” between values parts separate entries of the source, which are not always exact repeats. Equal values may be shown once. About 2,000 (36%) of roughly 5,500 compounds were called active. About 18% were inconclusive and are not listed. Rule as the data show it: active = normalized growth mostly below about 0.91 (no sharp cut-off); inconclusive = no clear call, values can overlap the other calls; inactive = mostly above about 0.92. Some of the results follow.

Assay: chemical genetic growth profiling, strain panel (AID 1159580);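 also: tested at 20 µM; growth read once vehicle control cultures reached saturation at 30 °C; 1 = growth at the plate median or of vehicle wells; lower values mean less growth of the strain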
Details: S. cerevisiae deletion strains, growth OD

Measured: normalized growth

Cc1ccc(N(CC2=NCCN2)c2cccc(O)c2)cc1
inactive: locus YAL013W, strain DEP1, active compounds read low 0.994 and 0.986 | locus YAL021C, strain ccr4, active compounds read low 1.01 | locus YAL026C, strain drs2, active compounds read low 1.02 | locus YAL030W, strain snc1, active compounds read low 1.02 | locus YAL040C, strain CLN3, active compounds read low 1.01 | locus YBL061C, strain skt5, active compounds read low 0.998 | locus YBR009C, strain hhf1, active compounds read low 1.02 | locus YBR021W, strain FUR4, active compounds read low 0.991 | locus YBR023C, strain chs3, active compounds read low 1.02 | locus YBR171W, strain sec66, active compounds read low 1.01 | locus YBR229C, strain ROT2, active compounds read low 1 | locus YBR231C, strain swc5, active compounds read low 1.01 | locus YBR279W, strain paf1, active compounds read low 1.01 | locus YCL011C, strain gbp2, active compounds read low 1.02 | locus YCL016C, strain dcc1, active compounds read low 0.998 | locus YCL029C, strain bik1, active compounds read low 1.01 | locus YCL061C, strain MRC1 (second series), active compounds read low 0.992 | locus YCL069W, strain vba3, active compounds read low 1.02 | locus YCR088W, strain abp1, active compounds read low 1.01 | locus YDL005C, strain med2, active compounds read low 1.02 | locus YDL035C, strain GPR1, active compounds read low 0.985 | locus YDL040C, strain nat1, active compounds read low 1.01 | locus YDL074C, strain BRE1, active compounds read low 0.908 | locus YDL101C, strain DUN1, active compounds read low 0.983 | locus YDL134C, strain PPH21, active compounds read low 0.994 | locus YDL185W, strain tfp1, active compounds read low 1.02 | locus YDL192W, strain arf1, active compounds read low 1.01 | locus YDR001C, strain nth1, active compounds read low 1.01 | locus YDR069C, strain doa4, active compounds read low 0.998 | locus YDR101C, strain arx1, active compounds read low 0.985 | locus YDR137W, strain rgp1, active compounds read low 1.02 | locus YDR150W, strain NUM1, active compounds read low 1.01 | locus YDR159W, strain sac3, active compounds read low 1 | locus YDR162C, strain NBP2, active compounds read low 0.976 | locus YDR195W, strain ref2 1.02 | locus YDR297W, strain sur2, active compounds read low 1.02 | locus YDR318W, strain mcm21, active compounds read low 0.991 | locus YDR334W, strain swr1, active compounds read low 1.04 | locus YDR335W, strain msn5, active compounds read low 1.03 | locus YDR363W, strain ESC2, active compounds read low 1.06 | locus YDR388W, active compounds read low 1.01 | locus YDR392W, strain spt3, active compounds read low 0.95 | locus YDR502C, strain sam2, active compounds read low 0.977 | locus YEL003W, strain gim4, active compounds read low 1.03 | locus YEL037C, strain rad23, active compounds read low 1.03 | locus YEL061C, strain CIN8 (second series), active compounds read low 1.02 | locus YEL061C, strain CIN8, active compounds read low 1.04 | locus YER002W, strain NOP16, active compounds read low 1.01 | locus YER015W, strain faa2, active compounds read low 1.02 | locus YER016W, strain bim1, active compounds read low 1.02 | locus YER110C, active compounds read low 1.03 | locus YER111C, strain swi4, active compounds read low 1.02 | locus YER155C, strain BEM2 (second series), active compounds read low 0.929 | locus YER155C, strain BEM2, active compounds read low 1.01 | locus YER167W, strain BCK2, active compounds read low 0.972 | locus YFR010W, strain ubp6, active compounds read low 1.02 | locus YGL078C, strain dbp3, active compounds read low 0.995 | locus YGL086W, strain mad1, active compounds read low 1.02 | locus YGL167C, strain pmr1, active compounds read low 1.02 | locus YGL173C, strain kem1, active compounds read low 1.01 | locus YGL227W, strain vid30, active compounds read low 1.03 | locus YGL240W, strain doc1, active compounds read low 0.972 | locus YGL248W, strain PDE1, active compounds read low 0.997 | locus YGL253W, strain hxk2, active compounds read low 1.02 | locus YGR078C, strain PAC10, active compounds read low 0.972 and 1.01 | locus YGR135W, strain pre9, active compounds read low 0.976 | locus YGR229C, strain SMI1, active compounds read low 0.912 and 0.979 | locus YGR252W, strain gcn5, active compounds read low 0.926 | locus YHR013C, strain ard1, active compounds read low 1 | locus YHR027C, strain rpn1, active compounds read low 1.01 | locus YHR030C, strain SLT2, active compounds read low 1.01 and 1.04 | locus YHR079C, strain IRE1 (second series), active compounds read low 0.99 | locus YHR079C, strain IRE1, active compounds read low 1.05 | locus YHR094C, strain hxt1, active compounds read low 1 | locus YHR129C, strain ARP1, active compounds read low 0.984 | locus YHR142W, strain chs7, active compounds read low 1.02 | locus YHR200W, strain rpn10, active compounds read low 1 | locus YIL066C, strain RNR3, active compounds read low 1.01 | locus YIL073C, strain SPO22, active compounds read low 1.1 | locus YIL125W, strain kgd1, active compounds read low 0.993 | locus YIR030C, strain dcg1, active compounds read low 1.01 | locus YJL092W, strain hpr5, active compounds read low 1.02 | locus YJL095W, strain BCK1 (second series), active compounds read low 1.01 | locus YJL095W, strain BCK1, active compounds read low 0.905 and 1.04 | locus YJL115W, strain asf1, active compounds read low 1.03 | locus YJL129C, strain trk1, active compounds read low 1.02 | locus YJL134W, strain LCB3, active compounds read low 1.01 | locus YJL154C, strain vps35, active compounds read low 1.03 | locus YJL164C, strain tpk1, active compounds read low 1 | locus YJL166W, strain qcr8, active compounds read low 0.993 | locus YJL168C, strain set2, active compounds read low 1.01 | locus YJL187C, strain SWE1 (second series), active compounds read low 0.993 | locus YJL187C, strain SWE1, active compounds read low 1.01 | locus YJR066W, strain TOR1, active compounds read low 0.978
active: locus YJR043C, strain POL32, active compounds read low 0.85
